Assay results taken from ChEMBL document CHEMBL2218924, “A broad activity screen in support of a chemogenomic map for kinase signalling research and drug discovery” (Biochem J, 2013).

Tests used:
[1] = biological target: T1, Ephrin type-B receptor 1 (Homo sapiens) (UniProt P54762); settings: at 10 µM
T1 sequence (whole entry): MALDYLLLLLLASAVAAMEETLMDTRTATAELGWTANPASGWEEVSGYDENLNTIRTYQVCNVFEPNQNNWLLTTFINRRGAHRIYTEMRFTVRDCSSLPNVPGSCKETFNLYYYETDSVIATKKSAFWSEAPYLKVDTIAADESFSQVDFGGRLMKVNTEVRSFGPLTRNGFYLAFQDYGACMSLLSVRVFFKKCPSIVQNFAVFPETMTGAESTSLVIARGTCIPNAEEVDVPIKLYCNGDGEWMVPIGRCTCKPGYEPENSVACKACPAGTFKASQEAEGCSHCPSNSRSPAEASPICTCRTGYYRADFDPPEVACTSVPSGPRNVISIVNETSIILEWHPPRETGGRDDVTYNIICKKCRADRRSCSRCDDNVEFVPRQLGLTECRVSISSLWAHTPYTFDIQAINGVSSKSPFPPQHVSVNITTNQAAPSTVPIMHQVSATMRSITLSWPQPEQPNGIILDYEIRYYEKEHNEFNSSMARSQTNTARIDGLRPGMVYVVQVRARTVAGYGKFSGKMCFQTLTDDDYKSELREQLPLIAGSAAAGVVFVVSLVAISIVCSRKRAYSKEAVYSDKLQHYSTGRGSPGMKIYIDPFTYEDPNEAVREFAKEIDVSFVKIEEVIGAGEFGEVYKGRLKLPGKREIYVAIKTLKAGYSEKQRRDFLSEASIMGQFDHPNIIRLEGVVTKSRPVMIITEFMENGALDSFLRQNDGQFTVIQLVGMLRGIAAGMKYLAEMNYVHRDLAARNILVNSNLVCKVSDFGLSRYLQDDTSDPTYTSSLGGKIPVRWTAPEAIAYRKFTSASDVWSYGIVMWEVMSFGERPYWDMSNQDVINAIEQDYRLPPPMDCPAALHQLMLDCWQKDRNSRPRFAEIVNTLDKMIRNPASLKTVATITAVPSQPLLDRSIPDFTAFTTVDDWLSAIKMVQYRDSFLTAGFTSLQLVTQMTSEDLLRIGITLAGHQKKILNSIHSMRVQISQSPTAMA

[2] = biological target: T2, Ephrin type-B receptor 2 (Homo sapiens) (UniProt P29323); settings: at 1 µM
T2 sequence (whole entry): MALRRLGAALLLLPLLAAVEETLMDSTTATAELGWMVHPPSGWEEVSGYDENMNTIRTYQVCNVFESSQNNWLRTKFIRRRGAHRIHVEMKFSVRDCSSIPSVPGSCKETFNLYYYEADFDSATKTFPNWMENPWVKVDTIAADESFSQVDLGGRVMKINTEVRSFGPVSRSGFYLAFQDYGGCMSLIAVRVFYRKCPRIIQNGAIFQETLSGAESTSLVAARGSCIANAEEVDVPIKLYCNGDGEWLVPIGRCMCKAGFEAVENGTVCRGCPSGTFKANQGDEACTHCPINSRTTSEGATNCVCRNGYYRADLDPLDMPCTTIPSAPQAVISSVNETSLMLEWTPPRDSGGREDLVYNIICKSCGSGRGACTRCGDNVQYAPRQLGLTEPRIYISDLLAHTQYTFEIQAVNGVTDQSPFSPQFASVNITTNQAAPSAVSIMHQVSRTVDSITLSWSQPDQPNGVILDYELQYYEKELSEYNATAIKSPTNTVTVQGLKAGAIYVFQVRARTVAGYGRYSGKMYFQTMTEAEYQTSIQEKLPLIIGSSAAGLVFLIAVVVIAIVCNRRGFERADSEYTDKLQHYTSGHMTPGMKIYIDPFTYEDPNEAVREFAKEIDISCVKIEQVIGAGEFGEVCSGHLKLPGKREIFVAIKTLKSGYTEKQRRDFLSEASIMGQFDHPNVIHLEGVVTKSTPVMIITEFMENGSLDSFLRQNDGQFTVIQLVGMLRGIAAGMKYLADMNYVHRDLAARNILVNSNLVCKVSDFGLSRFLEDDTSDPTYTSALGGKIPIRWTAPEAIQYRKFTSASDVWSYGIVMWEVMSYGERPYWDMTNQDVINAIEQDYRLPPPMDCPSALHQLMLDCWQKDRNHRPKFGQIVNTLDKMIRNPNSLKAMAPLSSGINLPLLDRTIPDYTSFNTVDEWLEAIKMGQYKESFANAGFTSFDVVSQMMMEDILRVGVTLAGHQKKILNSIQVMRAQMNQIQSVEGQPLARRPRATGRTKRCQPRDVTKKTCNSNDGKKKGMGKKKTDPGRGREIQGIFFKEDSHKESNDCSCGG

[3] = biological target: T2, Ephrin type-B receptor 2 (Homo sapiens); settings: at 10 µM
[4] = biological target: T3, Ephrin type-B receptor 3 (Homo sapiens) (UniProt P54753); settings: at 1 µM
T3 sequence (whole entry): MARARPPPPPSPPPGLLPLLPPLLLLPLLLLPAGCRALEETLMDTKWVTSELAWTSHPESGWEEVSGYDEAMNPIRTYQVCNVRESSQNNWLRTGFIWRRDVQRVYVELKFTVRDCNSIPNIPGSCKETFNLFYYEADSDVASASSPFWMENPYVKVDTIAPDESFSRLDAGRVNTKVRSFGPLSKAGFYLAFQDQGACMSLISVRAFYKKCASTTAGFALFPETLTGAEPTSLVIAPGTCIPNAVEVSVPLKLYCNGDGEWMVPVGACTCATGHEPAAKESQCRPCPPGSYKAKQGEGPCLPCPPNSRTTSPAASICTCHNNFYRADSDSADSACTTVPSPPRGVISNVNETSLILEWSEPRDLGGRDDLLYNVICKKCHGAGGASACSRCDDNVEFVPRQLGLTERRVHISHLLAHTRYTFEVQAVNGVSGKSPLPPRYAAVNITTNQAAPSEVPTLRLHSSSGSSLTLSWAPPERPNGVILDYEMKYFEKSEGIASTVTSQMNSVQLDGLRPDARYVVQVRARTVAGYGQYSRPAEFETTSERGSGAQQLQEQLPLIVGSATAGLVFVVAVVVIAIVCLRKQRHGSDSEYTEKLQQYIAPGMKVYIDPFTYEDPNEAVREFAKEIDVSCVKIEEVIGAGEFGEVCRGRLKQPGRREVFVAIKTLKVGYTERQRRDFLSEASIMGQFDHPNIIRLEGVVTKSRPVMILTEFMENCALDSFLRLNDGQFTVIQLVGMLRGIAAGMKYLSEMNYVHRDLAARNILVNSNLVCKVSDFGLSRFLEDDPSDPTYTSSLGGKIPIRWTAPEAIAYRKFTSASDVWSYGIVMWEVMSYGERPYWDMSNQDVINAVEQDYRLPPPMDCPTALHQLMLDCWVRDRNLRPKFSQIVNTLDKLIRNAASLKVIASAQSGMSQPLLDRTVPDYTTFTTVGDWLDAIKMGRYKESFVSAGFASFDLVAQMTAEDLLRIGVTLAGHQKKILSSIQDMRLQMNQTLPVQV

[5] = biological target: T3, Ephrin type-B receptor 3 (Homo sapiens); settings: at 10 µM
[6] = biological target: T4, Ephrin type-B receptor 4 (Homo sapiens) (UniProt P54760); settings: at 1 µM
T4 sequence (whole entry): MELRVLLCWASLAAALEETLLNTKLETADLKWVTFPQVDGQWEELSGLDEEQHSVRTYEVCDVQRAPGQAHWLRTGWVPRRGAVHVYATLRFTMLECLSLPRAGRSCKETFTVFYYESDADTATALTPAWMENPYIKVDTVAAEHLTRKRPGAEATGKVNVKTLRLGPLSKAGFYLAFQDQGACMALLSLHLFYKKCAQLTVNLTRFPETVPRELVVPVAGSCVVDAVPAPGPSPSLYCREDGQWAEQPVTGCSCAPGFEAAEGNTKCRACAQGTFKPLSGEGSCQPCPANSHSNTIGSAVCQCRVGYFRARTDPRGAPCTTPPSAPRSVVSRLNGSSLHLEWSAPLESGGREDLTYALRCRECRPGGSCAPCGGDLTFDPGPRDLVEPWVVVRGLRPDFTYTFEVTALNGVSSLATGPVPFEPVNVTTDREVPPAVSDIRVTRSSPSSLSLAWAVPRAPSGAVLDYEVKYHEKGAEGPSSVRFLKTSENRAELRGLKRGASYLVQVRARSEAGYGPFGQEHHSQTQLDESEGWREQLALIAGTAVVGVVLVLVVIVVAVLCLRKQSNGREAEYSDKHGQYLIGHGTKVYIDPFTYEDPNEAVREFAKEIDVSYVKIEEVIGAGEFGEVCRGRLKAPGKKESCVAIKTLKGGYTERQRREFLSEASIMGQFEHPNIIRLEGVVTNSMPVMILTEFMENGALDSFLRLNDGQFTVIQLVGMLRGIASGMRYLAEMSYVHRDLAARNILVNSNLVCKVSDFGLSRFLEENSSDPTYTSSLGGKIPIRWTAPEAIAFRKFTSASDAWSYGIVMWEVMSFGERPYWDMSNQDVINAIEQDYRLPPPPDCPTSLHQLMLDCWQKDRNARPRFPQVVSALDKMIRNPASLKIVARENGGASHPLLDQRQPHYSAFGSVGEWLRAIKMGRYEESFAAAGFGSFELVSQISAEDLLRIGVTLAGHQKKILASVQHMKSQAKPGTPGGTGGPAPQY

[7] = biological target: T4, Ephrin type-B receptor 4 (Homo sapiens); settings: at 10 µM
[8] = biological target: Receptor tyrosine-protein kinase erbB-4 (Homo sapiens) (UniProt Q15303); settings: at 1 µM
[9] = biological target: Receptor tyrosine-protein kinase erbB-4 (Homo sapiens) (UniProt Q15303); settings: at 10 µM
[10] = biological target: Focal adhesion kinase 1 (Homo sapiens) (UniProt Q05397); settings: at 1 µM
[11] = biological target: Focal adhesion kinase 1 (Homo sapiens) (UniProt Q05397); settings: at 10 µM
[12] = biological target: Fibroblast growth factor receptor 1 (Homo sapiens) (UniProt P11362); settings: at 1 µM
[13] = biological target: Fibroblast growth factor receptor 1 (Homo sapiens) (UniProt P11362); settings: at 10 µM
[14] = biological target: Fibroblast growth factor receptor 2 (Homo sapiens) (UniProt P21802); settings: at 1 µM
[15] = biological target: Fibroblast growth factor receptor 2 (Homo sapiens) (UniProt P21802); settings: at 10 µM
[16] = biological target: Fibroblast growth factor receptor 3 (Homo sapiens) (UniProt P22607); settings: at 10 µM
[17] = biological target: Fibroblast growth factor receptor 4 (Homo sapiens) (UniProt P22455); settings: at 1 µM
[18] = biological target: Fibroblast growth factor receptor 4 (Homo sapiens) (UniProt P22455); settings: at 10 µM
[19] = biological target: Tyrosine-protein kinase Fer (Homo sapiens) (UniProt P16591); settings: at 1 µM
[20] = biological target: Fibroblast growth factor receptor 3 (Homo sapiens) (UniProt P22607); settings: at 1 µM

Sequence of Fibroblast growth factor receptor 1 (Homo sapiens) (P11362 22-822 limits assumed): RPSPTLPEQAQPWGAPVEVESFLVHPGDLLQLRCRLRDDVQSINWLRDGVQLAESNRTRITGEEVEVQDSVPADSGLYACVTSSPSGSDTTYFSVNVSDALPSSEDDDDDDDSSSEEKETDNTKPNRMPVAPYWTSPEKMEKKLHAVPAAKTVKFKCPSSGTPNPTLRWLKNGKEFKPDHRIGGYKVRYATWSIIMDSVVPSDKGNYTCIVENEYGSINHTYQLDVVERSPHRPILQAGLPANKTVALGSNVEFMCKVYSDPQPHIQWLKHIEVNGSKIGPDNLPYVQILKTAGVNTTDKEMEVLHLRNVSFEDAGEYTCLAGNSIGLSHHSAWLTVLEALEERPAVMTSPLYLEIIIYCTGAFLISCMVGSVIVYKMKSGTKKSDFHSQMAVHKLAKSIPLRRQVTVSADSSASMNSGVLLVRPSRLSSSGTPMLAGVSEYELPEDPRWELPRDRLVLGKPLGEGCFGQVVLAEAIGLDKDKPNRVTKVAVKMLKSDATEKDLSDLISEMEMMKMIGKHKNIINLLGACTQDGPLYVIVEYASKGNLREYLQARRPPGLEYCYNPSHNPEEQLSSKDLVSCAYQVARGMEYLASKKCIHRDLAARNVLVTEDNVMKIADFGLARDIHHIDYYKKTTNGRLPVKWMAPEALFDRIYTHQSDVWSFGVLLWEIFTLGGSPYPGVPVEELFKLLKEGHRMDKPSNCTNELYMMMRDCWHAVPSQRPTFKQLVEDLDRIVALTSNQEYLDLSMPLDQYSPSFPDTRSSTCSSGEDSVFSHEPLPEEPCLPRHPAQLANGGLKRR
Sequence of Fibroblast growth factor receptor 2 (Homo sapiens) (P21802 22-821 limits assumed): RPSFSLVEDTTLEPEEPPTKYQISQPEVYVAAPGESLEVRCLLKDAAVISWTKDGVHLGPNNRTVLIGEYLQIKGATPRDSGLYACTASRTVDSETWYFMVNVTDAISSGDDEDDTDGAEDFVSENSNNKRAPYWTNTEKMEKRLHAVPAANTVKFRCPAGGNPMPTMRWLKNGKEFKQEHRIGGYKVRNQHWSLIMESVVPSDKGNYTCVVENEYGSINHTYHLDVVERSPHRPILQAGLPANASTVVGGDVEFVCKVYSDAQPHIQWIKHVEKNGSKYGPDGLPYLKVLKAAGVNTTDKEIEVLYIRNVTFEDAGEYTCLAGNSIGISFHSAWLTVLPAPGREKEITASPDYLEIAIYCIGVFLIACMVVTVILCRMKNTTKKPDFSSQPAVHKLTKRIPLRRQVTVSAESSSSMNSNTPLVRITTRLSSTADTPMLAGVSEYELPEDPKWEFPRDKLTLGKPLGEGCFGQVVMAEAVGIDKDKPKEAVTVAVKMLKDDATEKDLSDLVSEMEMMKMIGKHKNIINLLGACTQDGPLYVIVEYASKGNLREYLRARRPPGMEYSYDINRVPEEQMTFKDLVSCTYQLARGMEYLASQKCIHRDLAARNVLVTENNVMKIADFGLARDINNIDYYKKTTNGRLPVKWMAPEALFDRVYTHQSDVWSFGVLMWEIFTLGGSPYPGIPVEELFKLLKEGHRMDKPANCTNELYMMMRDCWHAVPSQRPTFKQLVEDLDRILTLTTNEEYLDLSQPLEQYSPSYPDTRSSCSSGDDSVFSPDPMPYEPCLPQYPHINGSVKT
Sequence of Fibroblast growth factor receptor 4 (Homo sapiens) (P22455 22-802 limits assumed): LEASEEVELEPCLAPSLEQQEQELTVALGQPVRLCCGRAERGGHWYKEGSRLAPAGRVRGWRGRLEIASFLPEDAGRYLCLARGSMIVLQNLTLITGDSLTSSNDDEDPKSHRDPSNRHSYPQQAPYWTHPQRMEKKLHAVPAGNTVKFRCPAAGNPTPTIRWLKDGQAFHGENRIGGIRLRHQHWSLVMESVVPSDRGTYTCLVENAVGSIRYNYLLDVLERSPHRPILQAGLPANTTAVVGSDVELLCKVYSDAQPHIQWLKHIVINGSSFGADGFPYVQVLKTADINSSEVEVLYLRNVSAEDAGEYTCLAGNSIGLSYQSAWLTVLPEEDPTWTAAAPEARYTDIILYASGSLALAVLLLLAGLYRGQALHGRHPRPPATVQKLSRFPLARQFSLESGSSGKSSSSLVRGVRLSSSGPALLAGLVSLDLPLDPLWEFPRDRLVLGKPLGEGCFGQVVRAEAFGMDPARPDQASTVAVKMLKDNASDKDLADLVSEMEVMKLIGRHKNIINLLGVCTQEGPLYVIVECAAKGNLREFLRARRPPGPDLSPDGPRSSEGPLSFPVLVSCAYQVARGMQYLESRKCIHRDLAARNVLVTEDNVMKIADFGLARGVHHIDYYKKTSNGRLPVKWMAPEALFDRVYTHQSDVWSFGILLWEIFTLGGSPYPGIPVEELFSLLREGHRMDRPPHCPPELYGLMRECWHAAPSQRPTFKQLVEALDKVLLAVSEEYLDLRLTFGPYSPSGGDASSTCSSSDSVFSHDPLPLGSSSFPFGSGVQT
Sequence of Fibroblast growth factor receptor 3 (Homo sapiens) (P22607 23-806 limits assumed): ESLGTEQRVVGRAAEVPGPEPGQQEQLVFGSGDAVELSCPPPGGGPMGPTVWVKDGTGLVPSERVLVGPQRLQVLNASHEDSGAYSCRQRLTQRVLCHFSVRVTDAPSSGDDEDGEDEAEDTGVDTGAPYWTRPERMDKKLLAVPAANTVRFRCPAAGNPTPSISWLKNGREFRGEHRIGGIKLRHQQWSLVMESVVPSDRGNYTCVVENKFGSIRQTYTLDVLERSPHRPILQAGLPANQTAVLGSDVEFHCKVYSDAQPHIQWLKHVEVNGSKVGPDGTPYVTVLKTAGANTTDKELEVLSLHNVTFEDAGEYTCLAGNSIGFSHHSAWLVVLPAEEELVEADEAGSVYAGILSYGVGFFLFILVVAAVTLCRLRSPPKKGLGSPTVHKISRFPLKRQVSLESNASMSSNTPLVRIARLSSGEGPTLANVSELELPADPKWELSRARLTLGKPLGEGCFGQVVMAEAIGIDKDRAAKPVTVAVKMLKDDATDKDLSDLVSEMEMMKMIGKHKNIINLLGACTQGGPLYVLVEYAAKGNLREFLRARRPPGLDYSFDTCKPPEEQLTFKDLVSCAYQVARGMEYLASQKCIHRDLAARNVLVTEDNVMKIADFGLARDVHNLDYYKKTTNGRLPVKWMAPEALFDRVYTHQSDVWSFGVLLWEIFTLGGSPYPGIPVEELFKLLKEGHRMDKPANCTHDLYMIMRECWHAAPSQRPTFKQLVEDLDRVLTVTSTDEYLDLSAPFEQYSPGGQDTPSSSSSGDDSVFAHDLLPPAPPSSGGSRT
Sequence of Tyrosine-protein kinase Fer (Homo sapiens) (P16591 whole entry, looked up): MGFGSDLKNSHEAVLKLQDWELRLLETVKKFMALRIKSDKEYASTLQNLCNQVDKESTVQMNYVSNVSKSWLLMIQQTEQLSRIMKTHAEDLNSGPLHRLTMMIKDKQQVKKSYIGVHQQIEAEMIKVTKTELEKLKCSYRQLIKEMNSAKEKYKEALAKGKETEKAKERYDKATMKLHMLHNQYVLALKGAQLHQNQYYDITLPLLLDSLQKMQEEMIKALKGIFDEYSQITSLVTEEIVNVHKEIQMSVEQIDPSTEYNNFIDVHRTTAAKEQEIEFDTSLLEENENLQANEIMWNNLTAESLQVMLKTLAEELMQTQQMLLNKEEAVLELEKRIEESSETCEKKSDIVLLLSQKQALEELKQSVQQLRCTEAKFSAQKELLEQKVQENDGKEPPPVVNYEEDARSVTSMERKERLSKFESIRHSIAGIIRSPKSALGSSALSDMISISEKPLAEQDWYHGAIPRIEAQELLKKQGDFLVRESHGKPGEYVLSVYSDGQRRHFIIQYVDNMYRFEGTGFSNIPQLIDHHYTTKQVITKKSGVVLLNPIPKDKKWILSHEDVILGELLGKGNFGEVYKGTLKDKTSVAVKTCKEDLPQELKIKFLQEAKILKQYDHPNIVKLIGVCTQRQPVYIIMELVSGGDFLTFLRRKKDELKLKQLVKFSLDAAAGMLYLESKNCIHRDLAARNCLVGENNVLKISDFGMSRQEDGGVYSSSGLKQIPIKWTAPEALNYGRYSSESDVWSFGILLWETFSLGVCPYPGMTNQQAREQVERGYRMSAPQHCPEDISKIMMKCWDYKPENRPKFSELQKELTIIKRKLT
Sequence of Focal adhesion kinase 1 (Homo sapiens) (Q05397 2-1052 limits assumed): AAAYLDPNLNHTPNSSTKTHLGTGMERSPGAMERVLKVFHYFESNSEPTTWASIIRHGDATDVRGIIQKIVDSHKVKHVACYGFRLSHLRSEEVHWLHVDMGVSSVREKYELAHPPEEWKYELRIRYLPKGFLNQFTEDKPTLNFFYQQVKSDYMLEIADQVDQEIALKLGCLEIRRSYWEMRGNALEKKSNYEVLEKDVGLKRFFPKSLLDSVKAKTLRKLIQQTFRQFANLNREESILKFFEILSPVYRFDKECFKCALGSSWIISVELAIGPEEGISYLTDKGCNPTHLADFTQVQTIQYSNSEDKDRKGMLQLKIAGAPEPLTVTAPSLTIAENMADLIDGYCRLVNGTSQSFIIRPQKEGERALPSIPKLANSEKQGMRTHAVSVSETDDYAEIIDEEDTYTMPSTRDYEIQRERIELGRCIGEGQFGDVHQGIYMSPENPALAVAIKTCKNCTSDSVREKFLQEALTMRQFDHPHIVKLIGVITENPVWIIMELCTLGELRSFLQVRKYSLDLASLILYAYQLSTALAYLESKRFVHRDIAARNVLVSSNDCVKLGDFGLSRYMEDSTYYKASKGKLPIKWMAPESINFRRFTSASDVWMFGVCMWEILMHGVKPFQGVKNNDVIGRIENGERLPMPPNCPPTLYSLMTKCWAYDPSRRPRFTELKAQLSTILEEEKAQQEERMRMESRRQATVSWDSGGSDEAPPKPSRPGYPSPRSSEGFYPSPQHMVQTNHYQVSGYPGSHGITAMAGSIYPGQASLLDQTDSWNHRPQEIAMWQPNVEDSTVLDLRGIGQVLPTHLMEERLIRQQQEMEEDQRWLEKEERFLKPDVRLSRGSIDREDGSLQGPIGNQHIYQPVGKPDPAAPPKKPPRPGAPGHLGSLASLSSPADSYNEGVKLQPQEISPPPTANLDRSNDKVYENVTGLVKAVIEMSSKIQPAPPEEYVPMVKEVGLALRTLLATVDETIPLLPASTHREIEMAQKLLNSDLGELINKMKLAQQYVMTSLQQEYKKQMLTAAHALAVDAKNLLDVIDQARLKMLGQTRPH

Structure (SMILES)	residual activity [1]	residual activity [2]	residual activity [3]	residual activity [4]	residual activity [5]	residual activity [6]	residual activity [7]	residual activity [8]	residual activity [9]	residual activity [10]	residual activity [11]	residual activity [12]	residual activity [13]	residual activity [14]	residual activity [15]	residual activity [16]	residual activity [17]	residual activity [18]	residual activity [19]	residual activity [20]
Nc1n[nH]c2nnc(-c3c(-c4ccccc4)nn4ccccc34)cc12	87%	117%	110%	101% (inactive)	104%	83%	67%	81%	57%	96%	83%	110%	61%	98%	83%	102%	101%	94%	95%	–
C[C@@H](N)[C@H]1CC[C@H](C(=O)Nc2ccncc2)CC1	99%	90%	92%	111% (inactive)	110%	108%	102%	109%	113%	104%	96%	95%	98%	102%	82%	93%	100%	103%	100%	–
N#CC(C#N)=C(N)/C(C#N)=C/c1ccc(O)cc1	–	–	–	–	–	116%	119%	95%	76%	132%	97%	100%	75%	–	–	–	135%	–	–	99%
O=c1c2ccccc2[nH]c(=S)n1CCN1CCC(=C(c2ccc(F)cc2)c2ccc(F)cc2)CC1	90%	–	–	112% (inactive)	107%	99%	121%	102%	66%	135%	81%	83%	49%	119%	62%	78%	–	81%	109%	123%
Cc1nc2cc3nc(-c4cccs4)cnc3cc2n1C	91%	117%	107%	107% (inactive)	124%	108%	119%	116%	113%	80%	105%	102%	41%	72%	30%	23%	119%	95%	113%	79%
CO[C@H]1[C@@H](OC)C[C@H](C)[C@@H](OC)C2=CC(=O)C=C(NC(=O)/C(C)=C/C=C/[C@H](OC)[C@@H](OC(N)=O)/C(C)=C/[C@@H]1C)C2=O	103%	115%	128%	111% (inactive)	102%	94%	113%	92%	67%	110%	91%	82%	93%	104%	105%	102%	109%	94%	110%	112%
CC(=O)O/N=C1\C(=C2\C(=O)Nc3cc(Br)ccc32)Nc2ccccc21	47%	103%	60%	107% (inactive)	107%	71%	65%	96%	90%	95%	59%	17%	0%	73%	18%	22%	–	69%	94%	84%
Cc1ccc(NC2=CC(=O)c3sc(C)nc3C2=O)cc1	97%	123%	121%	104% (inactive)	99%	98%	96%	77%	88%	96%	99%	106%	112%	100%	92%	118%	101%	90%	92%	107%
CCN(CC)C(=O)c1ccc(Nc2nc(OCC3CCCCC3)c3nc[nH]c3n2)cc1	4%	103%	32%	102% (inactive)	52%	72%	12%	74%	34%	72%	12%	40%	2%	56%	9%	4%	–	–	53%	49%
COc1cc2ncnc(N3CCN(C(=O)Nc4ccc(Oc5ccccc5)cc4)CC3)c2cc1OC	102%	114%	–	110% (inactive)	146%	98%	112%	100%	145%	108%	76%	90%	89%	105%	102%	99%	120%	105%	104%	115%
O=C1Nc2ccccc2/C1=C1/Nc2ccccc2/C1=N\OCCC(O)CO (configuration not stated)	8%	82%	12%	117% (inactive)	112%	49%	4%	107%	105%	16%	1%	2%	-1%	20%	2%	23%	–	–	37%	22%
CC(=O)c1ccc(N2CCOCC2)cc1O	101%	–	106%	105% (inactive)	107%	–	–	93%	107%	–	94%	97%	–	–	–	128%	–	–	–	98%
COc1cc2ncnc(Nc3ccc(NC(=O)c4ccccc4)cc3)c2cc1OC	83%	–	–	–	–	–	–	35%	6%	142%	75%	–	–	–	92%	–	–	82%	111%	–
